HP1b binding inh: HTS for Inhibitors of HP1-beta Chromodomain Interactions with Methylated Histone Tails | Chromobox protein homolog 1 (Homo sapiens), P83916 | AID 540317, 2011 | AlphaScreen HP1-beta / biotin-H3K9me3 peptide binding | Potency, µM (doses to about 114 µM), for inactives: top-dose activity change, negative = inhibition, hits mostly inhibitors | 0.56% of 390,000 active; further: potency means the concentration at half of the fitted maximal effect; nearly all actives have a fitted effect of over 70% in size
Target sequence (P83916 whole entry, looked up): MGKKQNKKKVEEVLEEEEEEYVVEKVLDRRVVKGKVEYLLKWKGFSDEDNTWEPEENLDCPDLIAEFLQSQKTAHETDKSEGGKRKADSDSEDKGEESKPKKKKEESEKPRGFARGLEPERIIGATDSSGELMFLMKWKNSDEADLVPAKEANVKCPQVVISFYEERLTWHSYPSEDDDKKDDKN
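AlphaScreen: HP1-beta (50 nM) preformed 30 min with biotin-H3(1-18)K9me3 peptide (50 nM) in PBS pH 7.4, 0.01% Tween-20. Compound added for 30 min at RT, then streptavidin donor/nickel chelate acceptor beads (10 ug/mL) for 30 min.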
L3MBTL1 inh: qHTS Assay for the Inhibitors of L3MBTL1; 0.66% of 230,000 active; Potency, µM (highest dose often 57.1 µM), for the others: top-dose activity, negative = inhibition, usual class: inhibitors; Lethal(3)malignant brain tumor-like protein 1 (Homo sapiens), Q9Y468; AlphaScreen L3MBTL1–H3K9me1 peptide binding; further: potency means the concentration at half of the fitted maximal effect; on the % scale 0 is the no-effect control and ±100 the full control effect; nearly all actives have a fitted effect of over 60% in size
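Read-out is AlphaScreen signal from streptavidin donor and nickel chelate acceptor beads (10 ug/mL final each) bridging L3MBTL1 (50 nM) and biotinylated K9-monomethylated H3(1-15) peptide (75 nM), after 30 min compound exposure at room temperature.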
BAZ2B inh: qHTS Assay for Inhibitors of BAZ2B | Bromodomain adjacent to zinc finger domain protein 2B (Homo sapiens), Q9UIF8 | Potency, µM (doses to about 114 µM), for the others: top-dose activity change, negative = inhibition, most hits filed as inhibitors | 4.4% of 360,000 active | AlphaScreen BAZ2B-H3K14Ac peptide displacement; further: potency means the concentration at half of the fitted maximal effect; on the % scale 0 is the no-effect control and ±100 the full control effect; nearly all actives have a fitted effect of over 60% in size
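AlphaScreen displacement of biotin-H3(5-23)K14Ac peptide (50 nM final) from BAZ2B (50 nM final) in PBS pH 7.4, 0.01% Tween-20; complex preformed 30 min RT, then compounds (top 110 uM) 30 min RT, beads 20 min dark.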
JMJD2A Tudor inh: qHTS Assay for Inhibitors of JMJD2A-Tudor Domain; Lysine-specific demethylase 4A (Homo sapiens), O75164; AlphaScreen JMJD2A-Tudor / H3K4me3 peptide binding; Potency, µM (titrated, usually from 114 µM), for inactives: at the highest dose activity change, negative = inhibition, most hits filed as inhibitors; 4.4% of 390,000 active; further: potency means the concentration at half of the fitted maximal effect; on the % scale 0 is the no-effect control and ±100 the full control effect; nearly all actives have a fitted effect of over 50% in size
KDM4E inh: qHTS Assay for Inhibitors of Human Jumonji Domain Containing 2E (JMJD2E) | JMJD2E catalytic domain, FDH-coupled NADH fluorescence (FDH is formaldehyde dehydrogenase) | AID 2147, 2009 | Potency, µM (top dose mostly 57.1 µM), for the others: at the highest dose activity change, negative = inhibition, usual class: inhibitors | 1.6% of 230,000 active; active means well fitted inhibition curve with a large enough effect, not every such curve was filed as active; inconclusive means small, poorly fitted or top-dose-only effect, or another doubt; inactive means no such curve, though single readings can be large or run the other way;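 further: potency means the concentration at half of the fitted maximal effect; 0% = wells with enzyme and -100% = buffer wells without enzyme; nearly all actives have a fitted effect of over 50% in size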
Target sequence (B2RXH2 1-337 limits assumed): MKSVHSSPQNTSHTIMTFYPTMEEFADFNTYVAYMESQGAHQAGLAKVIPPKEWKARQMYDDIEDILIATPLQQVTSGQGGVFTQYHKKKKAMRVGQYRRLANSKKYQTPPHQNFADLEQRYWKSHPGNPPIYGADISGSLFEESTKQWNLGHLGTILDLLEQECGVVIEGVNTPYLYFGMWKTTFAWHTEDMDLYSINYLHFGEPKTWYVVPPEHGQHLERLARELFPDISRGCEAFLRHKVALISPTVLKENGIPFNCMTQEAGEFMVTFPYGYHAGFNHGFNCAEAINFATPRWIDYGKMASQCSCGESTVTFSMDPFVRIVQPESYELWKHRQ
PI5P4Ka inh: qHTS for Inhibitors of phosphatidylinositol 5-phosphate 4-kinase (PI5P4K). Phosphatidylinositol 5-phosphate 4-kinase type-2 alpha (Homo sapiens), P48426. PI5P4Kalpha enzyme, ADP-Glo luminescence, 60 min; active compounds read low. max response, %. 1.2% of 330,000 active. AID 652105, 2013; active means max response of -50% or lower; inconclusive means between -30% and -50%; inactive means -30% or higher; further: value at the top dose of about 77 µM; on the % scale 0 is the no-effect control and ±100 the full control effect
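ADP-Glo luminescence end-point read after a 60 min room-temperature kinase reaction of PI5P4Kalpha plus substrate, initiated with ATP at 5 microM final. Buffer: 0.038 M HEPES pH 7.4, EGTA, 0.1% CHAPS, 5% DMSO.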
* marks the source's active call; other numbers are inactive results; ? = inconclusive; . = not tested or not shown; [ ] = another dose, or the depositor's remark. A selection: hits, their analogues and other compounds. The true share with any hit is near 5.7%. Unless noted, the call rests on the fitted dose curve; in most records, active means well fitted inhibition curve with a large enough effect; inconclusive means small, poorly fitted or top-dose-only effect; inactive means no such curve, though single readings can be large or run the other way.

SMILES	HP1b binding inh	L3MBTL1 inh	BAZ2B inh	JMJD2A Tudor inh	KDM4E inh	PI5P4Ka inh
O=C(CSc1oc(-c2cccs2)nc1S(=O)(=O)c1ccccc1)Nc1ccc(F)cc1	42.3%	.	1.1%	-1.4%	.	.
CCCCn1c(Cc2ccccc2)n[nH]c1=S	?	-2.1%	-3.4%	3.98µM*	-0.4%	-2.2
CC(C)(C)OC(=O)Nc1ncnc2c1C(c1ccccc1)c1c(ccc3ccccc13)O2 (stereo unspecified)	.	.	.	0.7%	.	.
O=C(CN1CCN(c2ccc(O)cc2)CC1)N1CCc2ccccc21	?	.	-36.6%	79.4µM*	.	-18.3
CC(C)(NO)/C(=N\O)c1ccccc1	70.8µM*	5.3%	39.8µM*	12.6µM*	0.7%	-4.0
CCOc1ccccc1CSc1nc2ccccc2[nH]1	78.0%	5.8%	5.9%	7.3%	4.9%	5.8
CCOc1cccc(C(=O)NC(=S)Nc2ccc(Cl)cc2C(=O)O)c1	?	.	-7.0%	?	?	-59.8*
O=C(c1cc(-c2ccc(Br)cc2)on1)N1CCc2ccccc2C1	7.6%	.	1.6%	50.1µM*	.	2.6
CC(Sc1nnnn1C)C(=O)Nc1ccc(Oc2ccccc2)cc1 (stereo unspecified)	33.0%	-0.1%	15.2%	-11.4%	-9.0%	-0.2
C=CCNc1nc(C(=O)OCC(=O)c2ccc(C)c([N+](=O)[O-])c2)cs1	-13.3%	.	50.1µM*	-24.3%	.	?
COc1cccc(/C=C/C(=O)c2ccc(NC3=NCCCS3)cc2)c1	-9.4%	-1.5%	?	?	-10.0%	-8.9
COc1ccc(N2CCN(CC(O)COc3ccccc3[N+](=O)[O-])CC2)cc1 (stereo unspecified)	?	-4.2%	?	28.2µM*	5.1%	-1.1
CCOc1ccc(/C=C/c2nc(C#N)c(NC(C)CC)o2)cc1 (stereo unspecified)	14.6%	.	-27.9%	-15.7%	.	.
CCOC(=O)C1=C(Cc2ccc(Cl)cc2)C(=O)c2ccccc2C1=O	20µM*	.	22.4µM*	35.5µM*	?	.
O=C(CNCc1cccs1)Nc1ccc(N2CCCCCC2)cc1	25.1µM*	-19.4%	22.4µM*	22.4µM*	?	-7.5
CCN(CC)C(=O)C1CCN(Cc2ccc(OCc3ccccc3)cc2)CC1	?	4.4%	?	22.4µM*	.	-0.1
CCCSc1nnc(Cc2cc(=O)[nH]c(=O)[nH]2)n1-c1cc(C)ccc1C	40.8%	6.7%	-4.6%	14.1µM*	11.2%	1.9
CN(C)C(=O)c1ccc(-c2cc[nH]c(=O)c2N)cc1	.	.	.	-26.0%	.	.
COc1ccccc1NC(=O)CSc1ccc(-c2cccs2)nn1	24.5%	.	1.8%	2.4%	-0.2%	-5.2
COc1cc2oc(=O)c(CC(=O)NCCc3ccccc3)c(C)c2cc1Cl	43.3%	.	-9.2%	-12.5%	.	.
Cc1cc(CNc2ncnc3ccc(-c4ccc5c(c4)OCO5)cc23)c(C)o1	.	.	.	-33.3%	.	.
CCN(CC)c1ccc(NC(=O)c2sc3ccccc3c2Cl)cc1	?	.	11.2µM*	11.2µM*	.	.
Cc1ccc(/C=N/Nc2cc(C)nc(N3CCOCC3)n2)cc1	21.5%	-2.9%	-6.6%	?	-6.6%	16.5
CCC(=O)N(CCC(c1ccc(C)cc1)c1ccco1)Cc1ccco1 (stereo unspecified)	-8.8%	-5.5%	50.1µM*	?	1.0%	-29.4
O=C(N/N=C/c1cc(Br)c(O)c(Br)c1O)c1ccc2c(c1)OCCO2	-2.9%	.	44.7µM*	39.8µM*	.	-56.4*
SMILES	HP1b binding inh	L3MBTL1 inh	BAZ2B inh	JMJD2A Tudor inh	KDM4E inh	PI5P4Ka inh
COc1ccc(OC)c(/C=C2\SC(=S)N(NS(=O)(=O)c3ccc(C)cc3)C2=O)c1	?	.	?	50.1µM*	.	-67.4*
CN(C)S(=O)(=O)c1cccc(NC(=O)c2ccc3nccnc3c2)c1	14.2%	-7.7%	24.3%	2.8%	0.2%	-13.4
Cc1noc(C)c1S(=O)(=O)N(CC(=O)NC1CCC(C)CC1)c1ccc(C(C)C)cc1 (stereo unspecified)	30.2%	.	-14.8%	2.8%	.	-0.4
CCOC(=O)c1c(-c2ccccc2)oc2cc(CN(C)C)c(O)c(CN(C)C)c12	-18.0%	.	.	50.1µM*	.	.
C=CCc1cc(Cl)ccc1OCCNCCOC	?	.	50.1µM*	1µM*	4.1%	14.3
C[n+]1cc2c3c(ccc2c2ccc4cc5c(cc4c21)OCO5)OCO3	-17.7%	.	.	89.1µM*	?	.
O=C1c2ccccc2C(=O)N1CCN1CCc2ccccc21	6.8%	-1.5%	50.1µM*	?	-4.0%	.
O=c1oc2ccc(Cl)cc2nc1/C=C(\O)c1ccco1	20.9%	.	35.5µM*	89.1µM*	?	-6.3
Cc1[nH]n2c(=O)cc(-c3ccc([N+](=O)[O-])cc3)nc2c1-c1ccccc1	-56.6%	.	.	50.1µM*	.	-18.3
COc1ccccc1OCCOCCOc1ccc(C)cc1[N+](=O)[O-]	28.8%	-0.9%	5.1%	-19.3%	-2.2%	-2.3
O=C(N/N=C/c1ccc2c(c1)OCO2)c1cc(-c2ccccc2)nc2ccccc12	21.5%	-1.4%	-4.2%	-20.0%	?	12.1
O=C(c1nc(-c2ccccc2)n(-c2ccccc2)n1)N1CCN(S(=O)(=O)c2ccccc2)CC1	-14.6%	.	?	70.8µM*	4.8%	0.4
O=C(COc1ccccc1Cl)Nc1cc(NC(=O)COc2ccccc2Cl)cc(C(=O)O)c1	28.2%	-4.9%	50.1µM*	-17.5%	.	-13.8
Cc1cccc(Cl)c1OCCCCn1ccnc1	10.2%	.	?	?	-5.4%	.
CCOC(=O)c1ccc(S(=O)(=O)NNC(=O)COc2cccc(C)c2)cc1	40.7%	10.4%	-1.0%	6.7%[57.1 µM]	4.5%	-5.5
Cn1c(CCC(=O)Nc2cc(S(C)(=O)=O)ccc2Cl)nc2cc(S(=O)(=O)N3CCOCC3)ccc21	6.1%	3.2%	79.4µM*	-13.8%	.	-1.0
C=C(C)CN(CC)c1nc(N)c2c(N)nc3c(c2c1C#N)CC(=O)N3C12CC3CC(CC(C3)C1)C2	-24.6%	.	-29.1%	-22.0%[57.1 µM]	-15.5%	-87.3*
C/C(N)=C(/C#N)C(=O)CSc1nnc(Nc2c(C)cccc2C)s1	?	-4.3%	-3.0%	56.2µM*	-9.0%	-100.0*
O=[N+]([O-])c1ccccc1COc1ccc(Cl)c2cccnc12	20.7%	.	2.2%	-25.8%	.	-11.6
COc1cccc(-n2cc(-c3ccc(F)cc3)[nH]c2=S)c1	14.1%	.	50.1µM*	44.7µM*	.	-29.1

From PubChem
